Only some compounds are listed: those with a hit (about 0.28% of all), similar ones and a draw of the others.
PI4K2A inh: PI4K2A (human) kinase inhibition; AID 1346378; Q9BTU6; purified PI4K2A, ADP-Glo luminescence, 1 h; active compounds read low; activity change, negative = inhibition, % at 76.9 µM; 0.13% of 420,000 active; in the data active = activity change below about -50%; inconclusive = mostly about -30% to -49%
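In this quantitative HTS, ADP production by PI4K2A was quantified luminescently after 1 h at ambient temperature; 100 microM adenosine served as plate-quality control.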
PGK inhibitor: inhibitors of T. brucei phosphoglycerate kinase. PGK/GAPDH coupled, Kinase-Glo luminescence, 60 min. Potency, µM (highest dose often 57.5 µM), most hits filed as inhibitors. 0.043% of 380,000 active; also: nearly all actives have a fitted effect of over 60% in size
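Recombinant glycosomal PGK reaction used 1,3-bisphosphoglycerate generated in-well by GAPDH (100nM final) in 100mM TEA pH 7.6, 5mM MgCl2, 0.01% Tween-20. After 60 minutes at room temperature, ATP was read by Kinase-Glo Plus luminescence end-point.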
Tb PFK inh-1: blocks T. brucei phosphofructokinase; Potency, µM (highest dose often 57.5 µM), actives largely listed as inhibitors; T. brucei PFK, ADP-Glo luminescence; 0.17% of 330,000 active; also: nearly all actives have a fitted effect of over 60% in size
Target sequence (O15648 whole entry, looked up): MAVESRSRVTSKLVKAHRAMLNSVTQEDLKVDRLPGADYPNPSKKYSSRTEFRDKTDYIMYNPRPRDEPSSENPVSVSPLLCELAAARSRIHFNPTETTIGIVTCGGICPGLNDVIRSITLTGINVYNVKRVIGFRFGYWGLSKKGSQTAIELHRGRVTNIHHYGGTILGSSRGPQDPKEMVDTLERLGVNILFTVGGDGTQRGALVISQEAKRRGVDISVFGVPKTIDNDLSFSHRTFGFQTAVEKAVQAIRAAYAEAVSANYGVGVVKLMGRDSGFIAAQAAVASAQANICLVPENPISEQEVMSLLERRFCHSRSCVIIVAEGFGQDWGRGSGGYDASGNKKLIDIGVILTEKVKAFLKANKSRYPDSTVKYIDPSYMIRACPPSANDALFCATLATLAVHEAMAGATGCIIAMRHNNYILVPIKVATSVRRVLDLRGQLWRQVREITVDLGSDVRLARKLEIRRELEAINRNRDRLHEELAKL
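In TEA buffer at pH 8.0 with 5 mM MgCl2, enzyme (1.25 nM) converted F6P (0.5 mM) and ATP (0.1 mM) for 45 min at room temperature. ADP product was read by luciferase luminescence.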
Pin1 inh: human Pin1 inhibition; Q13526; Potency, µM (highest dose often 115 µM), most hits filed as inhibitors; Pin1 FP peptide displacement, HiFluor488, 10 min; AID 504891; 0.009% of 390,000 active; active = well fitted inhibition curve with a large enough effect in the polarisation, with a control signal flat, not every such curve was filed as active; inconclusive = small, poorly fitted or top-dose-only effect, or effect the other way, or a change in a side signal; inactive = no such curve, though single readings can be large or run the other way; the % refers to the polarisation
Target sequence (Q13526 whole entry, looked up): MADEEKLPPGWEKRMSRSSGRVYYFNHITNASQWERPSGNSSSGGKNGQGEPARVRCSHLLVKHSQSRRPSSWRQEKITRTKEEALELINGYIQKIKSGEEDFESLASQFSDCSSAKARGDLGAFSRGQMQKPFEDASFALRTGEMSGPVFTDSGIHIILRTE
USP2a inh: blocks human ubiquitin-specific protease USP2a | O75604 | Potency, µM (doses to about 38.3 µM), most hits filed as inhibitors | 0.01% of 330,000 active | USP2 core, Ub-CHOP2 coupled fluorogenic reporter, 485/531
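Deubiquitinase activity read as fluorescence (485/531 nm) after Ub-CHOP2 cleavage activates the enterokinase reporter on its substrate; USP2 core 10nM, Ub-CHOP2 and substrate 25nM each, 30min compound preincubation then 60min RT; data normalized to NEM, curves fitted.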
TbPFK ATP: Tb phosphofructokinase inhibition, orthogonal luminescence; shares compounds with Tb PFK inh-1; Tb PFK enzyme, ATP depletion, Kinase-Glo Plus luminescence; Potency, µM (doses to about 57.5 µM); 47% of 1,100 active; AID 504636; calls by dose curve; also: nearly all actives have a fitted effect of over 60% in size
Tb PFK inh-2: validation of T. brucei phosphofructokinase inhibitors; purified T. brucei PFK, ADP-Glo luminescence, 45 min; 41% of 1,100 active; shares compounds with Tb PFK inh-1; Potency, µM (series often up to 57.5 µM), hits mostly inhibitors; also: nearly all actives have a fitted effect of over 60% in size
A number is an active result; 0 = inactive; ? = inconclusive; - = no result shown. Unless noted, calls follow the shape of the dose curve; as a rule, active = well fitted curve in the direction sought with a large enough effect; inconclusive = small, poorly fitted or top-dose-only effect, or another doubt; inactive = no such curve, though single readings can be large; an effect the other way counts as inactive or inconclusive.

SMILES | PI4K2A inh | PGK inhibitor | Tb PFK inh-1 | Pin1 inh | USP2a inh | TbPFK ATP | Tb PFK inh-2
S=C1NCN(Cc2ccco2)CN1 | 0 | 0 | 0 | 0 | 0 | - | -
COc1ccc(C2c3c(ncn(Cc4ccccc4)c3=N)Oc3ccc4ccccc4c32)cc1OC (stereo unspecified) | - | - | - | 0 | - | - | -
O=C1Cc2cc(S(=O)(=O)N3CCN(c4ccc(Cl)cc4)CC3)ccc2N1 | - | - | - | 0 | - | - | -
COc1cccc(Cn2ncc3c4sc(C)cc4n(C)c3c2=O)c1 | - | - | - | 0 | - | - | -
O=C(Nc1ccc(Cl)c([N+](=O)[O-])c1)c1ccncc1 | 0 | 0 | ? | 0 | 0 | ? | ?
O=C(Cn1cc(CNC(=O)c2ccccc2)nn1)Nc1cc(C(F)(F)F)ccc1Cl | - | - | - | 0 | - | - | -
COc1cc(Cl)c(C)cc1NC(=O)c1ccc2c(SCC(=O)O)c3c(nc2c1)CCCC3 | 0 | 0 | 0 | 0 | 0 | - | -
NCc1ccccc1COc1ccccc1 | 0 | 0 | 24µM | 0 | 0 | ? | ?
S=C1CCSc2ccc(Cl)cc2N1 | 0 | 0 | ? | 0 | 0 | ? | ?
N=C1SCC(=O)N1c1ncc(Cc2cccc(Cl)c2)s1 | 0 | 0 | ? | 0 | 0 | 24µM | ?
C=CCSC1=N/C(=C\c2sccc2C)C(=O)S1 | 0 | 0 | 0 | 0 | 0 | - | -
COc1cc(-c2ccc3ncnc(N(C)Cc4csc(C)n4)c3c2)cc(OC)c1OC | - | - | - | 0 | - | - | -
NS(=O)(=O)c1ccc(NC(=S)Nc2cc(Cl)c(Cl)cc2Cl)cc1 | 0 | 0 | ? | 0 | 0 | 27µM | ?
O=C(N/N=C/c1ccco1)C1COc2ccccc2O1 (stereo unspecified) | 0 | 0 | ? | 0 | 0 | ? | ?
O=C(NNS(=O)(=O)c1ccccc1F)c1cc(-c2ccccc2)n[nH]1 | 0 | 0 | ? | 0 | 0 | 0 | ?
C=C(C)C(=O)Nc1cccc(C2=NOC3(C2)C[C@@H](C(N)=O)N(C(=O)CC(c2ccccc2)c2ccccc2)C3)c1 (stereo partly specified) | 0 | 8.9µM | 30µM | 0 | 0 | 1.5µM | ?
Cc1cccc(-c2nnn3c2nc(NCCc2ccc(S(N)(=O)=O)cc2)c2ccccc23)c1 | 0 | 0 | 0 | 0 | 0 | - | -
COc1ccc(CNc2nc(Cl)c(C#N)s2)cc1 | 0 | 0 | 12µM | 0 | 0 | 7.6µM | 13µM
Cc1ccc(-c2cc(C(=O)N/N=C/C(Br)=C/c3ccccc3)n[nH]2)o1 | 0 | 0 | ? | 0 | 0 | 0 | ?
Cc1ccccc1-n1sc2cc(F)ccc2c1=O | 0 | 0 | 2.69µM | 0 | 0 | ? | 10.7µM
CCOC(=O)Cn1c(=N)n(CCOc2ccc(F)cc2)c2ccccc21 | 0 | 0 | 5.4µM | 0 | 0 | 3µM | 5.4µM
Cc1ccc(NC(=O)Cn2nc([N+](=O)[O-])c(Br)c2C)cc1C | 0 | 0 | ? | 0 | 0 | - | -
COc1cc(-c2nnc(SCc3cc(=O)oc4cc(O)c(O)cc34)o2)cc(OC)c1OC | ? | ? | ? | - | 0 | 1.7µM | 1.5µM
COc1ccc2[nH]c3c(=O)n(CCCCC(=O)NCCN4CCCC4)c(=S)[nH]c3c2c1 | 0 | 0 | ? | ? | 0 | ? | ?
CC1=NN(CCC#N)C(=O)/C1=C/c1ccc(N(C)C)cc1 | 0 | 0 | 21µM | 0 | 0 | 11µM | 27µM
SMILES | PI4K2A inh | PGK inhibitor | Tb PFK inh-1 | Pin1 inh | USP2a inh | TbPFK ATP | Tb PFK inh-2
C=CCSC1=N/C(=C\C=C\c2ccco2)C(=O)S1 | 0 | ? | 16.9µM | 0 | ? | ? | ?
O=C(NCc1ccc2c(c1)OCO2)c1ccc2c(c1)OCCO2 | 0 | 0 | 0 | 0 | 0 | - | -
CC(=O)NC1=NC(=O)/C(=C/c2cc(C)n(-c3ccc(NC(C)=O)cc3)c2C)S1 | 0 | 0 | 0 | 0 | 0 | - | -
N#Cc1cccc(NC(=O)COC(=O)c2cccc(N3C(=O)c4ccccc4C3=O)c2)c1 | 0 | 0 | ? | 0 | 0 | ? | ?
O=C1OC(c2cccs2)=N/C1=C/c1ccc(-c2cccc(C(=O)O)c2)o1 | 0 | 0 | ? | - | 0 | ? | ?
Cn1nnnc1Sc1ncnc2scc(-c3ccc(C(=O)OC(C)(C)C)cc3)c12 | - | - | - | 0 | - | - | -
O=C(Cc1ccc(Cl)c(Cl)c1)Nc1ccc(S(=O)(=O)Nc2ncccn2)cc1 | 0 | 0 | 2.4µM | 0 | 0 | 0.85µM | 1.9µM
O=C(Cc1ccc(Cl)c(Cl)c1)NNC(=S)NCC1CCCO1 (stereo unspecified) | 0 | 0 | ? | 0 | 0 | 21µM | ?
Cc1cc(C)n2nc3nc(N4CCCCC4)nc(-c4ccco4)c3c2n1 | 0 | 0 | ? | ? | 0 | 0 | 0
CC(C)N(CCc1ccncc1)C(=O)Nc1ccc(Cl)c(Cl)c1 | 0 | 0 | ? | 0 | 0 | 0 | 0
c1ccc(Sc2ccncc2)cc1 | 0 | 0 | - | - | - | - | -
Cc1noc(C)c1COc1ccc(C(=O)NNC(=O)c2ccccc2O)cc1 | 0 | 0 | 5.4µM | 0 | 0 | 0 | 0
CC(C)=CCN1CC[C@@]2(C)c3cc(O)ccc3C[C@@H]1[C@@H]2C | 0 | - | - | - | - | - | -
Cc1ccc(C(=O)Nc2cccc3[nH]c(C(F)(F)F)nc23)cc1 | 0 | 0 | ? | 0 | 0 | ? | ?
COc1cc(C=NNC(=O)c2ccc(NS(=O)(=O)c3cccs3)cc2)cc(Br)c1O | 0 | 0 | ? | 0 | 0 | 0 | ?
O=c1c2ccccc2sn1-c1ccccc1 | 0 | 0 | 4.78µM | 0 | 0 | ? | 7.57µM
NCCNc1ccc([N+](=O)[O-])cc1 | 0 | 0 | ? | 0 | 0 | ? | ?
CN(NC1OC(=O)c2ccccc21)c1ccc(Cl)cc1[N+](=O)[O-] (stereo unspecified) | 0 | 0 | 0 | 0 | 0 | - | -
O=C1OC(Nc2ccc(F)c([N+](=O)[O-])c2)c2ccccc21 (stereo unspecified) | 0 | 0 | 15.1µM | 0 | 0 | 21.3µM | ?
O=C1c2c(O)cccc2C(C2OC(CO)[C@@H](O)[C@H](O)[C@H]2O)c2cc(CO)cc(O)c21 (stereo partly specified) | 0 | 0 | 0 | 0 | 0 | - | -
C#CCNc1ccc([N+](=O)[O-])cc1 | 0 | 0 | 23.9µM | 0 | 0 | 21.3µM | 26.9µM
Nc1nc2ccccc2n1CCOc1ccc(F)cc1 | 0 | 0 | ? | 0 | 0 | 13µM | 21µM
CC(C)C[C@H](NC(=O)[C@H](Cc1ccccc1)NC(=O)c1cnccn1)B(O)O | 0 | - | - | - | - | - | -
Nc1ccc(S(=O)(=O)N2CCN(S(=O)(=O)c3ccc4c(c3)OCCO4)CC2)cc1 | - | - | - | 0 | - | - | -
O=[N+]([O-])/C=C\c1ccc(N2CCCC2)c(F)c1 | 0 | 0 | ? | 0 | 0 | 2.4µM | 6µM
CCCCC(=O)OCC(=O)[C@H]1[C@H](C)C[C@H]2[C@@H]3C[C@H](F)C4=CC(=O)C=C[C@]4(C)[C@@]3(F)[C@@H](O)C[C@@]21C | 0 | - | - | - | - | - | -
COc1ccc(C2Nc3ccccc3C(=O)N2Cc2ccccc2)cc1Oc1ccc(NC(C)=O)cc1 (stereo unspecified) | - | - | - | 0 | - | - | -
O=C1C(Cl)=C(N2CCCCC2)C(=O)N1c1ccccc1 | 0 | 0 | ? | 0 | 0 | 0 | 0
Cc1cc2c(s1)c1cnn(Cc3cccc(C(F)(F)F)c3F)c(=O)c1n2C | - | - | - | 0 | - | - | -
